# From the antibiotic and cytotoxicity screens of Wong et al. (2023)
# Out of some 39,000 compounds screened, about 500 (1.3%) were called active. The full list was thinned out, with actives kept by preference.
# System: S. aureus RN4220
# Assay: growth inhibition call (relative growth <= 0.2)
# Conditions: 50 µM
row,Compound,growth inhibition call
1,C=C(C)[C@@H]1CCC(C)=C[C@H]1c1c(OC)cc(C)cc1OC,inactive
2,CC(=O)NN1Cc2ccccc2C1=N,inactive
3,O=[N+]([O-])C(Br)(CO)CO [listing 2 of 2 here],active
4,CCn1cnc2c(Nc3cccc(Cl)c3)nc(N[C@@H]3CCCC[C@@H]3N)nc21,inactive
5,CCC1(C2OC(C3OC(O)(CO)C(C)CC3C)CC2C)CCC(C2(C)CCC3(CC(O)C(C)C(C(C)C(OC)C(C)C(=O)[O-])O3)O2)O1.[Na+] (configuration not stated),active
6,CC(C)=CCCC1(C)C=Cc2c(O)c3c(c(CC=C(C)C)c2O1)OC12C(=CC4CC1C(C)(C)OC2(CC=C(C)C(=O)O)C4=O)C3=O (configuration not stated),inactive
7,Cn1ncnc2c(=O)n(C)c(=O)nc1-2,inactive
8,CCCC(=O)c1c(O)[nH]c(=O)[nH]c1=O,inactive
9,O=[N+]([O-])C(Br)(CO)CO [listing 1 of 2 here],active
10,CN(C)[C@@H]1C(=O)C(C(N)=O)=C(O)[C@@]2(O)C(O)=C3C(=O)c4c(O)cccc4[C@](C)(O)[C@H]3C[C@@H]12,active
11,CC(C)[C@@H](Br)C(=O)NC(N)=O,inactive
12,OCCN1CC2(CCN(c3nccs3)C2)C1,inactive
13,CC(C)c1cc2c(c(O)c1O)C1(C(=O)O)CCCC(C)(C)C1CC2 (configuration not stated),inactive
14,CCN(CC)S(=O)(=O)c1ccc(Cn2nc(C(=O)Nc3ccc(N4CCCCC4)cc3)c3ccccc32)cc1,inactive
15,O=C(O)C(Cl)Cl.[NaH],inactive
16,N[C@@]1(C(=O)O)CC[C@@H](C(=O)O)C1.N[C@]1(C(=O)O)CC[C@H](C(=O)O)C1,inactive
17,O=c1cccc2n1C[C@@H]1C[C@H]2CN(CCO)C1,inactive
18,C[C@@H]1CN([C@H](C)CO)C(=O)CCCn2nncc2CO[C@@H]1CN(C)C(=O)Oc1ccc2ccccc2c1,inactive
19,CCC1=C[C@@H]2[C@H](C1)C[C@]2(CN)CC(=O)O,inactive
20,CO[C@@H]1C=C[C@@H]2[C@H]1N2CCCO (some centres not stated),inactive
21,CN1CC2(CNC2)OCCS1(=O)=O,inactive
22,COP(=S)(OC)Oc1ccc(Sc2ccc(OP(=S)(OC)OC)cc2)cc1,inactive

row,Compound,growth inhibition call
1,COC(=O)[C@@H](N)CCCNC(N)=N[N+](=O)[O-],inactive
2,Oc1ccccc1-c1ccccc1O,inactive
3,CCNS(=O)(=O)C(F)(F)C(F)(F)C(F)(F)C(F)(F)C(F)(F)C(F)(F)C(F)(F)C(F)(F)F,inactive
4,C=C1[C@@H](C)[C@H]2[C@H](Cc3ccccc3)NC(=O)[C@]23[C@H](OC(C)=O)/C=C/[C@](C)(O)C(=O)[C@@H](C)C/C=C/[C@H]3[C@@H]1O,inactive
5,COc1ccc(CN2CCNCC2)c(OC)c1OC.Cl.Cl,inactive
6,C1CC2(CCN1)OCCO2,inactive
7,COC(=O)C[C@@H]1CC[C@@H]2NC[C@H](O)COC[C@H]2O1,inactive
8,O=C(c1ccccc1)C12CN3CN(CN(C3)C1)C2,inactive
9,CN1C(=O)[C@]23CC4=CC=C[C@H](O)[C@H]4N2C(=O)[C@@]1(CO)SS3,inactive
10,O=[N+]([O-])c1ccc([As](=O)(O)O)cc1,inactive
11,CNc1ccc(C(=O)C[C@@H](O)CC[C@@H](C)[C@H]2OC(=O)C[C@@H](O)CC(=O)C[C@@H](O)C[C@@H](O)C[C@@H](O)C[C@@H](O)C[C@@]3(O)C[C@@H](O)[C@H](C(=O)OC)[C@@H](C[C@@H](O[C@@H]4O[C@H](C)[C@@H](O)[C@H](N)[C@@H]4O)\C=C/C=C\C=C/C=C\C=C/C=C\C=C/[C@@H]2C)O3)cc1,inactive
12,O=C1C=CC(=O)c2c(O)cccc21,inactive
13,CC[C@@H](C)C(=O)O[C@H]1[C@H](O)[C@H]2[C@@H](CN3C[C@@H](C)CC[C@@H]3[C@@]2(C)O)[C@H]2C[C@]34O[C@]5(O)[C@@H](OC(=O)[C@@](C)(O)CC)CC[C@@]3(C)[C@@H]5[C@@H](OC(C)=O)[C@@H](OC(C)=O)[C@@H]4[C@@]21O,inactive
14,NCCc1nnc2n1CCCCC2,inactive
15,CC(C)[C@@H]1NC[C@@H]2CCCN2C1=O,inactive
16,c1ccc2sc(C3(N4CCCC4)CCCCC3)cc2c1,inactive
17,COC(=O)C(c1ccccc1)C1CCCCN1.Cl (configuration not stated),inactive
18,Cc1nc2c(=O)n(C)c(=O)nc-2n(C)n1,inactive
19,CC(C)CC(CN)CC(=O)O (configuration not stated),inactive
20,Oc1cc(Cl)ccc1Oc1ccc(Cl)cc1Cl [listing 1 of 2 here],inactive
21,C[C@H]1CN([C@@H](C)CO)C(=O)CCCn2nncc2CO[C@@H]1CN(C)C(=O)Oc1ccc2ccccc2c1,inactive
22,CC[C@@H](N)[C@@H](O)c1ccc(O)c(O)c1,inactive

row,Compound,growth inhibition call
1,CN(C)[C@@H]1C(=O)[C@H](C(N)=O)C(=O)[C@@]2(O)C(=O)[C@@H]3C(=O)c4c(O)cccc4[C@@](C)(O)[C@H]3C[C@@H]12,active
2,NCCO.NCCO.O[AsH]O[AsH]O (configuration not stated),inactive
3,C=CCOC(Cn1ccnc1)c1ccc(Cl)cc1Cl.O=S(=O)(O)O (configuration not stated),active
4,CC[C@@H](C(=O)[C@@H](C)[C@@H](O)[C@H](C)[C@@H]1O[C@@H]([C@@H](CC)C(=O)O)CC[C@@H]1C)[C@H]1O[C@]2(C=C[C@@H](O)[C@]3(CC[C@@](C)([C@H]4CC[C@](O)(CC)[C@H](C)O4)O3)O2)[C@H](C)C[C@@H]1C,active
5,O=C1[O][SbH]23[O]C(=O)[C@H]([O]2)[C@H]2[O][SbH]4([O]C(=O)[C@H]([O]4)[C@H]1[O]3)[O]C2=O,active
6,CC1OC(OC2C(O)C(O)C(O)C(O)C2O)C(N)CC1NC(=N)C(=O)O.Cl (configuration not stated),inactive
7,CCOP(=S)(OCC)Oc1nc(Cl)c(Cl)cc1Cl,inactive
8,C=C(CCCCCCCCCCCCCCCC)OOC[C@@H](COP(=O)(ON)O[C@@H]1[C@H](O)[C@H](O)[C@@H](OP(=O)(O)ON)[C@H](OP(=O)(O)ON)[C@H]1O)OOC(=C)CC/C=C/C/C=C/C/C=C/C/C=C/CCCCC (some centres not stated),inactive
9,O=C(NCNC(=O)N[C@H]1C(=O)NC(=O)N1CO)N[C@H]1C(=O)NC(=O)N1CO,inactive
10,CN(C)C(=S)SSC(=S)N(C)C,active
11,CN[C@@H]1[C@@H](O)[C@@H](O[C@@H]2[C@@H](O)[C@H](O[C@H]3O[C@H](CN)CC[C@H]3N)[C@@H](N)C[C@H]2N)OC[C@]1(C)O.CN[C@@H]1[C@@H](O)[C@@H](O[C@@H]2[C@@H](O)[C@H](O[C@H]3O[C@H]([C@@H](C)N)CC[C@H]3N)[C@@H](N)C[C@H]2N)OC[C@]1(C)O.CN[C@@H]1[C@@H](O)[C@@H](O[C@@H]2[C@@H](O)[C@H](O[C@H]3O[C@H]([C@@H](C)NC)CC[C@H]3N)[C@@H](N)C[C@H]2N)OC[C@]1(C)O,inactive
12,CC(=O)[O][Cd][O]C(C)=O,active
13,O=C(O)C=CC(=O)O.c1ccc2nc(N3CCNCC3)ccc2c1,inactive
14,Oc1c(Cl)c(Cl)c(Cl)c(Cl)c1Cl,active
15,C[C@@H](CN)CC(=O)O,inactive
16,CCCCCCCCCCCCCCCC[n+]1ccccc1.[Cl-],inactive
17,NC(=O)[C@H]1CNC(=O)C1,inactive
18,CC(C)(C)C(=O)C(Oc1ccc(Cl)cc1)n1cncn1 (configuration not stated),inactive
19,CO[C@H]1[C@@H](O)C[C@@H](O[C@H]2[C@@H](O)C[C@@H](O[C@H]3[C@@H](O)C[C@@H](O[C@H]4CC[C@@]5(C)[C@@H](CC[C@H]6[C@@H]5C[C@@H](O)[C@@]5(C)[C@H](C7=CC(=O)OC7)CC[C@@]65O)C4)O[C@@H]3C)O[C@@H]2C)O[C@@H]1C,inactive
20,O=C1C=C2C(=CCO[C@@H]2O)O1,inactive
21,CCCCOC(=O)c1ccccc1C(=O)OCCCC,inactive
22,Cc1[nH]c2ccc(O)cc2c1CCN,inactive

row,Compound,growth inhibition call
1,CCO[C@H]1[C@H]2CC[C@@H]1NC2,inactive
2,CCn1nc(-c2cccnc2)nc2c(=O)n(C)c(=O)nc1-2,active
3,CCC(C(=O)[O-])C1CCC(C)C(C(C)C(O)C(C)C(=O)C(CC)C2OC3(C=CC(O)C4(CCC(C)(C5CCC(O)(CC)C(C)O5)O4)O3)C(C)CC2C)O1.[Na+] (configuration not stated),active
4,O=[As]O[As]=O (configuration not stated),inactive
5,O=[N+]([O-])c1ccc(N(CCO)CCO)c2c1no[n+]2[O-],active
6,C[CH2][Hg][S]c1ccccc1C(=O)[O-].[Na+],active
7,CCCCS(=O)(=O)N1C[C@H]2CNC[C@@H]2C1,inactive
8,CN(C)[C@@H]1C(=O)[C@@H](C(N)=O)C(=O)[C@@]2(O)C(=O)[C@H]3C(=O)c4c(O)ccc(Cl)c4[C@@](C)(O)[C@H]3C[C@@H]12,active
9,O=[N+]([O-])c1cc([As](=O)(O)O)ccc1O,inactive
10,O=C1O[C@H]2CN[C@@H]1C2,inactive
11,Cc1noc(C)c1CN1CCNCC1,inactive
12,COc1cccc2c1C(=O)c1c(O)c3c(c(O)c1C2=O)C[C@@](O)(C(=O)CO)C[C@@H]3O[C@H]1C[C@H](N2CCO[C@H](OC)C2)[C@H](O)[C@H](C)O1,active
13,Oc1cc(Cl)ccc1Oc1ccc(Cl)cc1Cl [listing 2 of 2 here],active
14,CN(C)C(=O)Oc1ccc[n+](C)c1.[Br-],inactive
15,O.O.O.O=C([O-])C1[O][Sb]2[O]C(=O)C([O]2)C(C(=O)[O-])[O][Sb]2[O]C(=O)C1[O]2.[K+].[K+] (configuration not stated),inactive
16,Oc1ccccc1N1CCNCC1,inactive
17,CC1=CC(=O)c2c(O)cccc2C1=O,active
18,Cc1cc[n+](C)cc1,inactive
19,COc1ccc2c(c1)C[C@H](N)C2,inactive
20,CCCCCCCCCCCCCCCC[N+](C)(C)C.[Br-],inactive
21,Cc1nc(-c2ccc(-c3ccc(C(=O)N4CCc5cc6c(cc54)C4(CCN(C)CC4)CO6)cc3)c(C)c2)no1,active
